# Bioassay records as filed in PubChem.
# Rv3671c protease: Rv3671c serine protease inhibitors, primary screen, biochemical, fluorescence polarization, M. tuberculosis H37Rv. P9WHR9. inhibition, % at 5.96 µM. 320,000 tested, 0.048% active. AID 2606, 2010; in the data active = inhibition above about 38%;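 also: extracellular domain of Rv3671c used as enzyme; 0% = enzyme with DMSO and 100% = no enzyme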
# Target sequence (P9WHR9 whole entry, looked up, the tested form may be a part): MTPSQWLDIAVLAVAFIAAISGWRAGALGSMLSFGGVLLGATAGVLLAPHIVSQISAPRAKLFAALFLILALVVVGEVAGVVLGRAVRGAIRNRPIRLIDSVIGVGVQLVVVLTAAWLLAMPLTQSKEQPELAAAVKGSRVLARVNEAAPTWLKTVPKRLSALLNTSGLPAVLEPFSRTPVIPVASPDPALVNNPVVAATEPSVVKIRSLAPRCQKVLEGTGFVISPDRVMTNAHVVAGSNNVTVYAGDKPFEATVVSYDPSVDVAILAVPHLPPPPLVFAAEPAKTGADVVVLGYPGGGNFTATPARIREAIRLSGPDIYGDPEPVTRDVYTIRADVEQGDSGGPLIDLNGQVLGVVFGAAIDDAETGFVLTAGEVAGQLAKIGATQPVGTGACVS
# Mtb betalactam: beta-lactam sensitization of Mtb H37Rv, H37Rv; 330,000 tested, 0.27% active; inhibition, % at 25 µM; AID 434955, 2010; M. tuberculosis H37Rv growth with meropenem, percent inhibition; call rule not given here;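 also: growth measured after seven days incubation then overnight dye step; 0% = bacteria only wells and 100% = bacteria with antibiotic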
# RecA splice inh: Mtb RecA intein splicing inhibitors, primary screen, biochemical, fluorescence, HTS. cell-free RecA intein splicing. 290,000 tested, 0.75% active. inhibition, % (concentration not given with the values); in the data active = inhibition above about 30%;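 also: 0% = vehicle wells and 100% = reference inhibitor control wells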
# UGM FP inh: M. tuberculosis UGM enzyme inhibitors, primary screen, biochemical, fluorescence polarization, single point; AID 504406, 2011; purified UGM, fluorescence polarization probe displacement; 320,000 tested, 0.06% active; inhibition, % at 10 µM; in the data active = inhibition above about 10%, passing the limit was not always enough
# Mtb FBA inh: Mtb FBA enzyme inhibitors, primary screen, biochemical, fluorescence, strain H37Rv; Fructose-bisphosphate aldolase (Mycobacterium tuberculosis (strain ATCC 25618 / H37Rv)), …; purified M. tuberculosis FBA, fluorescence read-out; inhibition, % at 1 µM; 360,000 tested, 2.3% active; AID 588726, 2011;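 also: 0% = vehicle and 100% = reference inhibitor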
# GDH-TPI counter-1: GDH-TPI coupling enzyme inhibitors, primary screen, artefact control for M. tuberculosis FBA inhibitor project, biochemical, absorbance, full deck; inhibition, % at 4.8 µM; AID 588335, 2011; 360,000 tested, 1.2% active; GDH-TPI coupled enzyme counterscreen, NADH absorbance; in the data active = inhibition above about 30%;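 also: 0% = DMSO wells and 100% = wells lacking the enzyme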
# Mtb FBA confirm: M. tuberculosis aldolase blockers, biochemical, fluorescence, strain H37Rv, confirmation; 5,600 tested, 78% active; shares compounds with Mtb FBA inh; inhibition, % at 1 µM; purified M. tuberculosis FBA, fluorescence read-out; AID 651616, 2012;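 also: 0% = vehicle wells and 100% = reference inhibitor wells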
# GDH-TPI counter-2: GDH-TPI coupling enzyme inhibitors, artefact control for M. tuberculosis FBA inhibitor project, biochemical, fluorescence, high throughput; GDH-TPI coupled enzyme counterscreen; inhibition, % at 1 µM; shares compounds with Mtb FBA inh; 5,600 tested, 81% active; in the data active = inhibition above about 10%
# Active calls of the source: *; i = inactive; . = no result shown; + = active, no number. This is a sample that favours compounds with a hit; in the whole collection about 4% have one here. Rule as the data show it, unless noted: active = inhibition above about 27%; inactive = the rest.
SMILES,Rv3671c protease,Mtb betalactam,RecA splice inh,UGM FP inh,Mtb FBA inh,GDH-TPI counter-1,Mtb FBA confirm,GDH-TPI counter-2
Nc1c(C(=O)C2CC2)sc2nc(-c3cccs3)cc(C(F)(F)F)c12,0,2,0,6,57*,2,44*,30*
COc1ccc(Nc2nc3ccc(C)cc3cc2C#N)c(OC)c1,-33,6,0,1,6,13,.,.
Cc1cccn2c(=O)c3cc(C(N)=S)c(=N)n(CCCOC(C)C)c3nc12,-1,-4,-481,2,63*,16,6,0
O=C(c1[nH]c(C(F)(F)F)nc1-c1ccccc1)N1CCN(c2ncccc2C(F)(F)F)CC1,.,.,.,.,2,.,.,.
Cc1cc(-c2ccccc2)n2nc(N)nc2n1,-7,-1,-4,0,34*,2,97*,76*
C#CCn1c(-c2cccs2)nc2ccccc21,-2,2,0,0,68*,10,61*,39*
CCCCCCc1c(C)c2ccc(OCC(=O)N[C@@H](Cc3ccccc3)C(=O)O)cc2oc1=O,-6,6,12,0,73*,12,+,+
CCCn1c(N)c(C(=O)CN(C)CC(=O)Nc2ccccc2C(F)(F)F)c(=O)[nH]c1=O,2,-2,.,.,-5,1,.,.
COc1ccc(C)cc1NC(=O)NC1CCN(Cc2ccccc2)CC1,7,99,-1,1,4,-3,.,.
CN(CC(=O)Nc1ccc(F)cc1)C(=O)c1ccc(OCc2cn3ccccc3n2)cc1,-1,-2,.,-1,8,2,.,.
COc1cc(/C=N/NC(=O)Cn2cnc3c2c(=O)n(C)c(=O)n3C)cc(OC)c1OC,2,-5,-1,-3,5,-1,.,.
Cc1nc2ccc(NC(=O)N3CCOCC3)cc2nc1C,-11,-4,-3,0,43*,9,+,147*
CN1CCN(C(=O)c2cccc(-c3cccc4nccn34)c2)CC1,.,.,.,.,16,13,.,.
CCOc1c2ccoc2nc2c(OC)c(OC)ccc12,5,-6,0,0,67*,13,+,175*
Cc1c(Cc2ccccc2)c(=O)oc2cc(OCC(=O)NCC3CCC(C(=O)O)CC3)ccc12 (stereo not given),2,-4,.,-2,104*,34*,4,-4
COC(=O)c1ccc(C(=O)Nc2ccc3nc(-c4cccnc4)[nH]c3c2)cc1,-24,-3,-3,-1,-3,22,.,.
CCc1ccccc1NC(=O)CN1CCN(CC(=O)NCc2ccc(Cl)cc2)CC1,0,3,.,0,0,9,.,.
O=C(COC(=O)c1ccccc1NCCO)Nc1cc(C(F)(F)F)ccc1N1CCOCC1,-2,3,-5,-8,70*,4,3,-5
CC(=O)Nc1cc(-c2cccc(C(=O)NCCN(C)C)c2)cn2c(-c3ccc(S(C)(=O)=O)cc3)cnc12,.,.,.,.,61*,11,+,+
Cc1ccc(-c2nc3ccccc3n2C)o1,-8,5,0,2,22,1,.,.
S=c1[nH]nc(-c2c[nH]c3ccccc23)o1,4,0,2,2,50*,3,0,-2
COc1ccc(NC(=O)CN(C)S(=O)(=O)c2ccc3c(c2)CC(C)N3C(C)=O)cc1OC (stereo not given),5,-7,4,2,1,-1,.,.
COc1ccc(CCNS(=O)(=O)c2c(C)[nH]c(C)c2C(=O)N2CCCCC2)cc1OC,-6,9,1,-2,-1,-4,.,.
COc1ccc(NC(=O)c2cccc(S(=O)(=O)N3CCCCCC3)c2)cc1,4,-2,1,-2,0,-3,.,.
CC1(C)Oc2ccc3ccc(=O)oc3c2C(N2CCCCC2)C1O (stereo not given),-9,-3,-2,0,6,-3,.,.
SMILES,Rv3671c protease,Mtb betalactam,RecA splice inh,UGM FP inh,Mtb FBA inh,GDH-TPI counter-1,Mtb FBA confirm,GDH-TPI counter-2
C=C(C)CSc1nc2ccccc2c(=O)n1-c1c(C)n(C)n(-c2ccccc2)c1=O,-1,-13,4,3,1,5,.,.
CC(C)NC(=O)c1ccc2c(c1)N(CC(=O)N1CCCCC1)C(=O)C(C)(C)O2,-4,1,0,-2,0,-2,.,.
COc1ccc(-c2cc(=O)c3cc(C)ccc3[nH]2)cc1,-1,9,1,0,15,9,.,.
COc1ccc(-n2nc3ccc(N)cc3n2)cc1Cl,-9,8,.,-2,64*,24,50*,44*
CC1=C(C(=O)OC(C)C)C(c2cccnc2)C2=C(CC(C)(C)CC2=O)N1 (stereo not given),-8,2,-61,1,79*,13,31*,38*
O=C(Nc1cccc2ccccc12)N1CC=C(c2ccccc2)CC1,3,2,1,-1,33*,-1,55*,68*
Cc1cc(C)c2c(N)c3cccc(C)c3nc2n1,-3,4,i,-1,65*,5,133*,111*
O=C(CCNC(=O)C1CCN(S(=O)(=O)c2ccc(F)cc2)CC1)Nc1nccs1,-4,-1,-3,0,0,10,.,.
CCOc1ccc(/C=N/NC(=O)c2cc3c(OC)cc(OC)cc3[nH]2)cc1OC,16,43,-3,-1,5,30,.,.
O=C(CCN1C(=O)S/C(=C\c2cccs2)C1=O)Nc1nccs1,8,-8,-2,-1,-1,-2,.,.
CC(=O)c1ccc(S(=O)(=O)NCc2ccc(C(=O)NCC(c3ccccc3)N(C)C)cc2)cc1 (stereo not given),-13,-4,2,0,0,-2,.,.
O=C(CCNc1cccc(F)c1)c1cc2ccccc2o1,0,42,0,0,28*,3,4,-5
CCCCS(=O)(=O)Nc1ccc(C)cn1,-1,-2,1,2,41*,-1,+,+
O=C1NC(c2ccc(Cl)c([N+](=O)[O-])c2)Nc2ccccc21 (stereo not given),4,-5,-3,4,-1,3,.,.
Cc1ccc(CNc2oc(-c3ccco3)nc2C#N)cc1,-6,-1,4,1,54*,16,3,4
CCN(CC)c1ccc(C(=O)OCc2cc(=O)oc3cc(O)ccc23)cc1,-6,4,-4,3,72*,32*,-4,-2
